# Assay results as given in the supplement of paper PMC8728848.
# Shown is part of a subset that was picked to be rich in the strongest signals.
# B1: SP15308A-bot-339-19-339 (Bacteroides ovatus) (protein)
# chain: ACNNEWEDEQYEQYISFKSPIPAGGEGVTDIYVRYKEDGKVTYRLPIVVSGSTTNTLDREVHIAVDKDTLETLNIERFSIHRPGLWYTALEEDKYDFPKTVHISAGSSVEQLNIDFNLQGIDMLEKWVLPLTIVDDPSYNYKSHPRKNYAKALLRVIPFNNYSGSYTSSAMKVYTYINGKPDTNARTANKRTGYVINDNTVFFYAGLISEDLDKEVREKYKINVHFNEDGTLHMEQGDPTNKMKFELIGTPTYSKTSVMDATRPYLERRYVQIMFEYDFEDFSYGGNGVDVIPIKYKVEGSMTLQRNINTQIPDEDQQIEW
# Key:
# Test in all cases: glycan array binding signal (z-score within array); higher = stronger binding
# Conditions in all cases: glycan notation: IUPAC condensed, linker removed
# [1] = molecular target: Fuc(a1-2)Gal(b1-3)GlcNAc(b1-2)Man(a1-3)[Fuc(a1-2)Gal(b1-3)GlcNAc(b1-2)Man(a1-6)]Man(b1-4)GlcNAc(b1-4)[Fuc(a1-6)]GlcNAc
# How it was run: (§1)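 Glycan array binding is given as a within-array Z-score, which can be read as non-binding when negative. The arrays, 3228 of them, came from the Consortium for Functional Glycomics database and were retained only where the protein sequence was available. Z-scores were averaged across arrays of the same protein sequence at different concentrations or buffers and across linkers.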
# [2] = molecular target: Fuc(a1-2)Gal(b1-3)GlcNAc(b1-3)[Gal(b1-4)GlcNAc(b1-6)]Gal(b1-4)Glc
# How it was run: as §1
# [3] = molecular target: Fuc(a1-2)[Gal(a1-3)]Gal(b1-4)GlcNAc(b1-3)[Fuc(a1-2)[Gal(a1-3)]Gal(b1-4)GlcNAc(b1-6)]GalNAc
# How it was run: as §1
# [4] = molecular target: Fuc(a1-2)[GalNAc(a1-3)]Gal(b1-3)GlcNAc(b1-3)GalNAc
# How it was run: as §1
# [5] = molecular target: Fuc(a1-2)[GalNAc(a1-3)]Gal(b1-4)GlcNAc(b1-3)Gal(b1-4)GlcNAc(b1-3)Gal(b1-4)GlcNAc
# How it was run: as §1
# [6] = molecular target: Fuc(a1-3)[Gal(b1-4)]GlcNAc(b1-2)Man
# How it was run: as §1
# Fuc(a1-4)GlcNAc = molecular target: Fuc(a1-4)GlcNAc
# How it was run: as §1
# [7] = molecular target: Gal(a1-3)[Gal(a1-4)]Gal(b1-4)GlcNAc
# How it was run: as §1
# Gal(a1-4)Gal(b1-4)GlcNAc = molecular target: Gal(a1-4)Gal(b1-4)GlcNAc
# How it was run: as §1
# Gal(a1-6)Glc = molecular target: Gal(a1-6)Glc
# How it was run: as §1
# Gal(b1-2)Gal = molecular target: Gal(b1-2)Gal
# How it was run: as §1
# Gal(b1-3)GlcNAc = molecular target: Gal(b1-3)GlcNAc
# How it was run: as §1
# [8] = molecular target: Gal(b1-3)GlcNAc(a1-3)Gal(b1-4)GlcNAc
# How it was run: as §1
# Gal(b1-3)GlcNAc(b1-2)Man = molecular target: Gal(b1-3)GlcNAc(b1-2)Man
# How it was run: as §1
# [9] = molecular target: Gal(b1-3)GlcNAc(b1-3)Gal(b1-4)Glc
# How it was run: as §1
# [10] = molecular target: Gal(b1-3)GlcNAc(b1-3)GalNAc
# How it was run: as §1
# [11] = molecular target: Gal(b1-4)GlcNAc(b1-2)[Gal(b1-4)GlcNAc(b1-6)]Man(a1-6)[GlcNAc(b1-4)][Gal(b1-4)GlcNAc(b1-2)Man(a1-3)]Man(b1-4)GlcNAc(b1-4)GlcNAc
# How it was run: as §1
# [12] = molecular target: Gal(b1-4)GlcNAc(b1-3)Gal(b1-4)GlcNAc(b1-3)Gal(b1-4)GlcNAc(b1-2)Man(a1-3)[Gal(b1-4)GlcNAc(b1-3)Gal(b1-4)GlcNAc(b1-3)Gal(b1-4)GlcNAc(b1-2)Man(a1-6)]Man(b1-4)GlcNAc(b1-4)[Fuc(a1-6)]GlcNAc
# How it was run: as §1
# [13] = molecular target: Gal(b1-4)GlcNAc(b1-3)Gal(b1-4)GlcNAc(b1-3)Gal(b1-4)GlcNAc(b1-3)Gal(b1-4)GlcNAc(b1-3)Gal(b1-4)GlcNAc(b1-2)[Gal(b1-4)GlcNAc(b1-3)Gal(b1-4)GlcNAc(b1-3)Gal(b1-4)GlcNAc(b1-3)Gal(b1-4)GlcNAc(b1-3)Gal(b1-4)GlcNAc(b1-6)]Man(a1-6)[Gal(b1-4)GlcNAc(b1-3)Gal(b1-4)GlcNAc(b1-3)Gal(b1-4)GlcNAc(b1-3)Gal(b1-4)GlcNAc(b1-3)Gal(b1-4)GlcNAc(b1-2)Man(a1-3)]Man(b1-4)GlcNAc(b1-4)[Fuc(a1-6)]GlcNAc
# How it was run: as §1
# Gal3S(b1-3)GalNAc = molecular target: Gal3S(b1-3)GalNAc
# How it was run: as §1
# Gal3S(b1-4)Glc = molecular target: Gal3S(b1-4)Glc
# How it was run: as §1
# Gal3S4S(b1-4)GlcNAc = molecular target: Gal3S4S(b1-4)GlcNAc
# How it was run: as §1
# GalNAc(a1-3)GalNAc = molecular target: GalNAc(a1-3)GalNAc
# How it was run: as §1
# GalNAc(b1-4)GlcNAc = molecular target: GalNAc(b1-4)GlcNAc
# How it was run: as §1
# [14] = molecular target: GalNAc(b1-4)GlcNAc(b1-2)Man(a1-3)[GalNAc(b1-4)GlcNAc(b1-2)Man(a1-6)]Man(b1-4)GlcNAc(b1-4)GlcNAc
# How it was run: as §1
# GlcA(b1-3)GlcNAc = molecular target: GlcA(b1-3)GlcNAc
# How it was run: as §1
# [15] = molecular target: GlcNAc(a1-4)Gal(b1-4)GlcNAc(b1-3)Gal(b1-4)Glc
# How it was run: as §1
# [16] = molecular target: GlcNAc(b1-2)Man(a1-3)[GlcNAc(b1-4)][GlcNAc(b1-2)Man(a1-6)]Man(b1-4)GlcNAc(b1-4)[Fuc(a1-6)]GlcNAc
# How it was run: as §1
# [17] = molecular target: GlcNAc(b1-2)[GlcNAc(b1-4)]Man(a1-3)[GlcNAc(b1-4)][GlcNAc(b1-2)Man(a1-6)]Man(b1-4)GlcNAc(b1-4)GlcNAc
# How it was run: as §1
# [18] = molecular target: GlcNAc(b1-2)[GlcNAc(b1-4)]Man(a1-3)[GlcNAc(b1-4)][GlcNAc(b1-2)[GlcNAc(b1-6)]Man(a1-6)]Man(b1-4)GlcNAc(b1-4)GlcNAc
# How it was run: as §1
# [19] = molecular target: GlcNAc(b1-3)Gal(b1-4)GlcNAc(b1-2)Man(a1-3)[GlcNAc(b1-3)Gal(b1-4)GlcNAc(b1-2)Man(a1-6)]Man(b1-4)GlcNAc(b1-4)[Fuc(a1-6)]GlcNAc
# How it was run: as §1
# [20] = molecular target: GlcNAc(b1-3)Gal(b1-4)GlcNAc(b1-3)[GlcNAc(b1-3)Gal(b1-4)GlcNAc(b1-3)]GalNAc
# How it was run: as §1
# GlcNAc(b1-3)Man = molecular target: GlcNAc(b1-3)Man
# How it was run: as §1
# [21] = molecular target: GlcNAc(b1-4)GlcNAc(b1-4)GlcNAc(b1-4)GlcNAc(b1-4)GlcNAc
# How it was run: as §1
# [22] = molecular target: Man(a1-2)Man(a1-2)Man(a1-3)Man
# How it was run: as §1
# [23] = molecular target: Neu5Ac(a2-3)Gal(b1-3)GalNAc
# How it was run: as §1
# Neu5Ac(a2-3)Gal(b1-4)Glc = molecular target: Neu5Ac(a2-3)Gal(b1-4)Glc
# How it was run: as §1
# [24] = molecular target: Neu5Ac(a2-3)Gal(b1-4)GlcNAc(b1-3)Gal(b1-3)GlcNAc
# How it was run: as §1
# [25] = molecular target: Neu5Ac(a2-3)Gal(b1-4)GlcNAc(b1-3)Gal(b1-4)GlcNAc(b1-3)GalNAc
# How it was run: as §1
# [26] = molecular target: Neu5Ac(a2-3)Gal(b1-4)[Fuc(a1-3)]GlcNAc(b1-3)GalNAc
# How it was run: as §1
# Neu5Ac(a2-3)GalNAc = molecular target: Neu5Ac(a2-3)GalNAc
# How it was run: as §1
# Neu5Ac(a2-6)GalNAc = molecular target: Neu5Ac(a2-6)GalNAc
# How it was run: as §1
# [27] = molecular target: Neu5Ac(a2-8)Neu5Ac(a2-3)[Gal(b1-3)GalNAc(b1-4)]Gal(b1-4)Glc
# How it was run: as §1
# [28] = molecular target: Neu5Ac(a2-8)Neu5Gc(a2-3)Gal(b1-4)GlcNAc
# How it was run: as §1
# [29] = molecular target: Neu5Gc(a2-3)Gal(b1-3)[Fuc(a1-4)]GlcNAc
# How it was run: as §1
binder,measurement,setting,value
B1,glycan array binding signal (z-score),[1],0.285
same,glycan array binding signal (z-score),[2],-0.461
same,glycan array binding signal (z-score),[3],8.34
same,glycan array binding signal (z-score),[4],0.521
same,glycan array binding signal (z-score),[5],0.178
same,glycan array binding signal (z-score),[6],0.187
same,glycan array binding signal (z-score),Fuc(a1-4)GlcNAc,19.1
same,glycan array binding signal (z-score),[7],1.28
same,glycan array binding signal (z-score),Gal(a1-4)Gal(b1-4)GlcNAc,0.261
same,glycan array binding signal (z-score),Gal(a1-6)Glc,0.432
same,glycan array binding signal (z-score),Gal(b1-2)Gal,0.055
same,glycan array binding signal (z-score),Gal(b1-3)GlcNAc,0.061
same,glycan array binding signal (z-score),[8],0.217
same,glycan array binding signal (z-score),Gal(b1-3)GlcNAc(b1-2)Man,2.76
same,glycan array binding signal (z-score),[9],-0.437
same,glycan array binding signal (z-score),[10],0.029
same,glycan array binding signal (z-score),[11],-0.304
same,glycan array binding signal (z-score),[12],2.77
same,glycan array binding signal (z-score),[13],0.968
same,glycan array binding signal (z-score),Gal3S(b1-3)GalNAc,0.97
same,glycan array binding signal (z-score),Gal3S(b1-4)Glc,0.257
same,glycan array binding signal (z-score),Gal3S4S(b1-4)GlcNAc,0.201
same,glycan array binding signal (z-score),GalNAc(a1-3)GalNAc,1.35
same,glycan array binding signal (z-score),GalNAc(b1-4)GlcNAc,1.18
same,glycan array binding signal (z-score),[14],1.54
same,glycan array binding signal (z-score),GlcA(b1-3)GlcNAc,-0.486
same,glycan array binding signal (z-score),[15],0.185
same,glycan array binding signal (z-score),[16],-0.474
same,glycan array binding signal (z-score),[17],1.11
same,glycan array binding signal (z-score),[18],-0.391
same,glycan array binding signal (z-score),[19],0.083
same,glycan array binding signal (z-score),[20],0.148
same,glycan array binding signal (z-score),GlcNAc(b1-3)Man,-0.188
same,glycan array binding signal (z-score),[21],-0.452
same,glycan array binding signal (z-score),[22],-0.468
same,glycan array binding signal (z-score),[23],1.94
same,glycan array binding signal (z-score),Neu5Ac(a2-3)Gal(b1-4)Glc,0.997
same,glycan array binding signal (z-score),[24],0.117
same,glycan array binding signal (z-score),[25],-0.51
same,glycan array binding signal (z-score),[26],1.76
same,glycan array binding signal (z-score),Neu5Ac(a2-3)GalNAc,0.234
same,glycan array binding signal (z-score),Neu5Ac(a2-6)GalNAc,-0.36
same,glycan array binding signal (z-score),[27],-0.083
same,glycan array binding signal (z-score),[28],-0.21
same,glycan array binding signal (z-score),[29],-0.412
